Experimental data: the supplement of paper PMC8253809
Several values for one entry are separate records, joined by “and”; a condition that tells them apart may be missing. Equal values may be shown once.

Assays:
Experiment in all cases: growth inhibition (% activity, log2 RLU normalised to DMSO / staurosporine); higher = more growth inhibition
Settings in all cases: 33 µM
DIPGX29 = system: DIPGX29 (H3.3 K27M diffuse intrinsic pontine glioma line)
In short: (§1)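 pHGG cell lines and H9-derived neural stem cells were grown on Geltrex-coated 384-well plates. Approved drugs were added by pin tool at a single final concentration of about 33 μM, in triplicate, for 7 days at 37 °C, 5% CO2. CellTiter-Glo luminescence was log2-transformed and normalised per plate to % activity between solvent and positive control wells. The growth-inhibition value is the median over replicates.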

DIPGX37 = system: DIPGX37 (H3.3 K27M diffuse intrinsic pontine glioma line)
In short: as §1

DIPGX7 = system: DIPGX7 (H3.3 K27M diffuse intrinsic pontine glioma line)
In short: as §1

DIPGX9 = system: DIPGX9 (diffuse intrinsic pontine glioma line)
In short: as §1

HGGX39 = system: HGGX39 (paediatric high-grade glioma line)
In short: as §1

HGGX6 = system: HGGX6 (H3.3 G34R paediatric high-grade glioma line)
In short: as §1

HNSC = system: HNSC
In short: as §1

SUDIPGIV = system: SUDIPGIV (diffuse intrinsic pontine glioma line)
In short: as §1

SUDIPGVI = system: SUDIPGVI (diffuse intrinsic pontine glioma line)
In short: as §1

SUDIPGXIII = system: SUDIPGXIII (diffuse intrinsic pontine glioma line)
In short: as §1

| SMILES | growth inhibition (DIPGX29) | growth inhibition (DIPGX37) | growth inhibition (DIPGX7) | growth inhibition (DIPGX9) | growth inhibition (HGGX39) | growth inhibition (HGGX6) | growth inhibition (HNSC) | growth inhibition (SUDIPGIV) | growth inhibition (SUDIPGVI) | growth inhibition (SUDIPGXIII) |
| --- | --- | --- | --- | --- | --- | --- | --- | --- | --- | --- |
| COc1ccc(Cl)cc1C(=O)NCCc1ccc(S(=O)(=O)NC(=O)NC2CCCCC2)cc1 | -0.549% | 1.98% | -0.628% | -1.16% | 1.11% | 0.0176% | 2.28% | 0.343% | 1.26% | -1.12% |
| CN1CCC(=C2c3ccccc3CC(=O)c3sccc32)CC1 | -0.432% | 0.985% | -0.625% | 0.0911% | 0.272% | 2.44% | 1.53% | -1.24% | 0.438% | 0.861% |
| O=P(O)(O)C(O)(Cn1ccnc1)P(=O)(O)O | 0.235% | 2.6% | 0.072% | 1.97% | 2.08% | 1.84% | 1.26% | 1.08% | 4.43% | -0.376% |
| C=C[C@]1(C)C[C@@H](OC(=O)CSC(C)(C)CNC(=O)[C@H](N)C(C)C)[C@]2(C)[C@H](C)CC[C@]3(CCC(=O)[C@H]32)[C@@H](C)[C@@H]1O | 2.79% | 0.213% | 4.74% | 1.8% | 20.9% | 4.36% | 15.7% | 29.9% | 1.61% | 46.4% |
| CCCSc1nc(N[C@@H]2C[C@H]2c2ccc(F)c(F)c2)c2nnn([C@@H]3C[C@H](OCCO)[C@@H](O)[C@H]3O)c2n1 | 2.23% | 3.23% | 4.99% | 1.97% | 5.25% | 1.74% | 20.6% | 3.4% | 3.52% | 0.841% |
| CCOc1ccccc1OC(c1ccccc1)C1CNCCO1 (stereo not given) | 0.58% | 2.23% | -0.477% | 1.96% | 0.0675% | 0.362% | -1.38% | -0.307% | -0.0566% | 0.138% |
| Oc1ccc(OCc2ccccc2)cc1 | 2.78% | -1.94% | 5.44% | 2.61% | 1.21% | 1.02% | 10.9% | -2.99% | -1.42% | -1.26% |
| CCCCCCCCCCOc1cc2c(O)c(C(=O)OCC)cnc2cc1OCC | -0.3% | -1.31% | 1.61% | -0.589% | 1.16% | -2.39% | 8.91% | 1.52% | -8.46% | -1.19% |
| CC[C@@H](CO)NCCN[C@@H](CC)CO | -4.2% | -0.485% | -2.38% | -2.09% | -0.115% | -2.97% | -1.6% | -3.04% | -1.42% | -0.832% |
| CN1CCN(c2c(F)cc3c(=O)c(C(=O)O)cn4c3c2OCN4C)CC1 | 0.647% | 0.371% | 3.3% | 2.03% | 2.92% | 3.21% | 2.71% | 1.21% | 4.19% | -0.0388% |
| CCCCCCCCCCCCCCCC[N+](C)(C)C | 27.4% | 41.6% | 34% | 22.2% | 48.6% | 23.6% | 59.5% | 36.8% | 57.8% | 18.1% |
| CCc1c2c(nc3ccc(OC(=O)N4CCC(N5CCCCC5)CC4)cc13)-c1cc3c(c(=O)n1C2)COC(=O)[C@]3(O)CC | 6.04% and 11.2% | 2.87% and 1.26% | 5% and 16.3% | 7.83% and 32.1% | 13.7% and 30.1% | 7.49% and 10.4% | 55.3% and 54.4% | 49.3% and 46.9% | 1.04% and 3.21% | -12% and 3.28% |
| CN(C)CCCN1c2ccccc2Sc2ccc(Cl)cc21 | -1.92% | -1.4% | 0.129% | -1.08% | 0.279% | -2.17% | 24.1% | -0.706% | -5.1% | 2.77% |
| COc1ccc(C2C(=O)c3ccccc3C2=O)cc1 | -0.495% | 1.03% | -0.141% | 0.658% | -0.413% | 1.25% | 2.05% | -1.32% | -1.7% | 1.54% |
| O=C(CCCN1CCC(O)(c2ccc(Cl)cc2)CC1)c1ccc(F)cc1 | 0.532% | 0.49% | 2.11% | 2.82% | 5.5% | 1.74% | 2.33% | 2.23% | 0.854% | 1.18% |
| CN1CCN(c2cc3c(cc2F)c(=O)c(C(=O)O)cn3-c2ccc(F)cc2)CC1 | 0.274% | 1.39% | 0.237% | 1.68% | 1.58% | -0.335% | 4.83% | 0.444% | 1.63% | 0.0917% |
| CCOC(=O)c1c(CSc2ccccc2)n(C)c2cc(Br)c(O)c(CN(C)C)c12 | 0.0747% | -1.13% | 3.04% | 0.402% | 0.0757% | -2.62% | 53.4% | -4.36% | -8.38% | 3.61% |
| O=NN(CCCl)C(=O)NC1CCCCC1 | 0.207% | 0.604% | 3.11% | 1.74% | 2.6% | 0.392% | 8.64% | 0.873% | 2.64% | 0.32% |
| C[C@@H]1C/C=C/C=C/C=C/C=C/[C@H](O[C@@H]2O[C@H](C)[C@@H](O)[C@H](N)[C@@H]2O)C[C@@H]2O[C@](O)(C[C@@H](O)C[C@H]3O[C@@H]3/C=C/C(=O)O1)C[C@H](O)[C@H]2C(=O)O | 1.2% | 2.42% | 1.64% | 1.2% | 1.86% | 0.734% | -0.468% | 0.119% | 3.23% | 0.668% |
| CC/C(=C(\c1ccccc1)c1ccc(OCCN(C)C)cc1)c1ccccc1 | 7.72% | 1.28% | 12.1% | 3.63% | 11.1% | 10.5% | 21% | 7.38% | 5.56% | 2.99% |
| O=C(O)CCNC(=O)c1ccccc1 | 0.362% | 2.48% | 0.618% | 0.575% | 0.895% | 0.906% | -1.4% | 0.839% | 1.57% | 1.01% |
